The source of these data is ChEMBL document CHEMBL2218924, “A broad activity screen in support of a chemogenomic map for kinase signalling research and drug discovery” (Biochem J, 2013).

Each structure is given as a SMILES string.

In assay [1] the target is T1, Serine/threonine-protein kinase TBK1 (Homo sapiens) (UniProt Q9UHD2).
T1 sequence (whole entry): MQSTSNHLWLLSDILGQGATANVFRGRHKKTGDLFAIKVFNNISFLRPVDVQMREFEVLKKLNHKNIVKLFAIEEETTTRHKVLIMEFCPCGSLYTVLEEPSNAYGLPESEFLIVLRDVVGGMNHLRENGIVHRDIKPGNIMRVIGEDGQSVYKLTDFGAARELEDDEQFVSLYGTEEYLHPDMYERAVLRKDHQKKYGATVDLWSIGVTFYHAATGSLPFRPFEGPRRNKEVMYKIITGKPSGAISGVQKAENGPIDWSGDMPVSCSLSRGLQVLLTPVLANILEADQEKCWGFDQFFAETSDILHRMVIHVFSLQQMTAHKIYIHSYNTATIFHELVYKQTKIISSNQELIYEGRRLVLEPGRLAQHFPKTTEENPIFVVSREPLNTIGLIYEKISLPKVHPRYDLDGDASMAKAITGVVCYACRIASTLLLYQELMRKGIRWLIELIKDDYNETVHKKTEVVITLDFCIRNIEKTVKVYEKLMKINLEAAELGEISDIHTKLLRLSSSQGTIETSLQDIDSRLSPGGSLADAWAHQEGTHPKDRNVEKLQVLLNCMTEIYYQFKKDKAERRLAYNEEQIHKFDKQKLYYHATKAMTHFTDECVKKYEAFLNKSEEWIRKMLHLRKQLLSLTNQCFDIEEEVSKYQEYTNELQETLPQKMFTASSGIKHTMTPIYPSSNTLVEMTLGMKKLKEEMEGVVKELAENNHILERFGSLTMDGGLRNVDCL
The note with it: at 10 µM.

In assay [2] the target is T2, TGF-beta receptor type-1 (Homo sapiens) (UniProt P36897).
T2 sequence (whole entry): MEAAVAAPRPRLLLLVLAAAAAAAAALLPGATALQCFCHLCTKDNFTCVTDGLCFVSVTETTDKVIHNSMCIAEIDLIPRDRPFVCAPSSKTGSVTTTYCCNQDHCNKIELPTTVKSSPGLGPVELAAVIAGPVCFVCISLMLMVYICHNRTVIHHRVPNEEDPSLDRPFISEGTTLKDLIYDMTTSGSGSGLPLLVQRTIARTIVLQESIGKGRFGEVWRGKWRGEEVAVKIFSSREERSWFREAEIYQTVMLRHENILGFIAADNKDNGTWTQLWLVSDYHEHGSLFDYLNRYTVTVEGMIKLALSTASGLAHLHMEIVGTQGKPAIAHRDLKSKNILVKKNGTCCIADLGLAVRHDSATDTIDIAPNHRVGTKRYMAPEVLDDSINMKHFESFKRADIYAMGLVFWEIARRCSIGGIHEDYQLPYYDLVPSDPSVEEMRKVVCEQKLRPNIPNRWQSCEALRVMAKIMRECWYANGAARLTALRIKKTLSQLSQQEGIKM
Conditions: at 1 µM.

Assay [3] has as its target T2, TGF-beta receptor type-1 (Homo sapiens). The note with it: at 10 µM.
Assay [4] concerns the target Insulin-like growth factor 1 receptor (Homo sapiens) (UniProt P08069). The note with it: at 1 µM.
Assay [5] has the same target. Conditions: at 10 µM.
In assay [6] the target is T3, Inhibitor of nuclear factor kappa-B kinase subunit alpha (Homo sapiens) (UniProt O15111).
T3 sequence (whole entry): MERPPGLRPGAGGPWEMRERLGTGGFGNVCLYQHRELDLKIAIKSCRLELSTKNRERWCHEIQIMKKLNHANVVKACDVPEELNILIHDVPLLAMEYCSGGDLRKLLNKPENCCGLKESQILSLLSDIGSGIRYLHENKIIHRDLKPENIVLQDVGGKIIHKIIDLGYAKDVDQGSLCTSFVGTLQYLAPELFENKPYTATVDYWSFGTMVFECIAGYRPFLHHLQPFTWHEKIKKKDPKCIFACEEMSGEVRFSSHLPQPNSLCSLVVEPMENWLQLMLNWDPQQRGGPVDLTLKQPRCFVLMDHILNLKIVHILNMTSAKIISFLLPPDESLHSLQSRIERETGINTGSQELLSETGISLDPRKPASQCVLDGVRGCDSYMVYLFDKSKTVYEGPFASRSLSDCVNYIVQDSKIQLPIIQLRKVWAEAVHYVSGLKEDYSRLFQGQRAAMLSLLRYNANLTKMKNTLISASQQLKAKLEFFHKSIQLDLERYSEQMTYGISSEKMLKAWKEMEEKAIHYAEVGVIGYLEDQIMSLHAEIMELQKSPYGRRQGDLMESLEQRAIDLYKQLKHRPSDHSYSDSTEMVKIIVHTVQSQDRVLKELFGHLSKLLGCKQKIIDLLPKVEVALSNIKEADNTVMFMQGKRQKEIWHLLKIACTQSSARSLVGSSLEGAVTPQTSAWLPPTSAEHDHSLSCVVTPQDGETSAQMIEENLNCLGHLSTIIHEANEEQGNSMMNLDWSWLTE
The note with it: at 1 µM.

The target of assay [7] is T3, Inhibitor of nuclear factor kappa-B kinase subunit alpha (Homo sapiens). Conditions: at 10 µM.
Assay [8] concerns the target T4, Inhibitor of nuclear factor kappa-B kinase subunit beta (Homo sapiens) (UniProt O14920).
T4 sequence (whole entry): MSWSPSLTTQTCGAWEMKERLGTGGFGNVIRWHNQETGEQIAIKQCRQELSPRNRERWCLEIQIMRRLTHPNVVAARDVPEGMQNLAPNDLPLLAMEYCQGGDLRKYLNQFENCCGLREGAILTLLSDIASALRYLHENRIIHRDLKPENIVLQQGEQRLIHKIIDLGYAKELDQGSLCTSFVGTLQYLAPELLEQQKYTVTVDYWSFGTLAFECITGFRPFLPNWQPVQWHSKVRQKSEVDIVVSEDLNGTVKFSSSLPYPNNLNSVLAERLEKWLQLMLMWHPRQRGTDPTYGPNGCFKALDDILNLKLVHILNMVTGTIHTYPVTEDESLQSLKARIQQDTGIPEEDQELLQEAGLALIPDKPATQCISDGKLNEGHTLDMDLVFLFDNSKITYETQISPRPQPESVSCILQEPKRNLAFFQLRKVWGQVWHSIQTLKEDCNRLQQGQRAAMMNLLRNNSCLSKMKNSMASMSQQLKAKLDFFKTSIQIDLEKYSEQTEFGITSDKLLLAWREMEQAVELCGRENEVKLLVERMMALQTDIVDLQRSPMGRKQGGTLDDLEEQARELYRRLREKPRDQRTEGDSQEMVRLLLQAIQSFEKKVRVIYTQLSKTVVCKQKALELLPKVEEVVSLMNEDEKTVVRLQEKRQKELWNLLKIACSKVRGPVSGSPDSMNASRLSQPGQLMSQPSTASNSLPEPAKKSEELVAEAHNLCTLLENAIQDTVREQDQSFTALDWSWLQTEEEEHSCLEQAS
The note with it: at 1 µM.

In assay [9] the target is T4, Inhibitor of nuclear factor kappa-B kinase subunit beta (Homo sapiens). Conditions: at 10 µM.
Assay [10] concerns the target Insulin receptor (Homo sapiens) (UniProt P06213). Conditions: at 1 µM.

Chain of Insulin-like growth factor 1 receptor (Homo sapiens) (P08069 31-736 limits assumed): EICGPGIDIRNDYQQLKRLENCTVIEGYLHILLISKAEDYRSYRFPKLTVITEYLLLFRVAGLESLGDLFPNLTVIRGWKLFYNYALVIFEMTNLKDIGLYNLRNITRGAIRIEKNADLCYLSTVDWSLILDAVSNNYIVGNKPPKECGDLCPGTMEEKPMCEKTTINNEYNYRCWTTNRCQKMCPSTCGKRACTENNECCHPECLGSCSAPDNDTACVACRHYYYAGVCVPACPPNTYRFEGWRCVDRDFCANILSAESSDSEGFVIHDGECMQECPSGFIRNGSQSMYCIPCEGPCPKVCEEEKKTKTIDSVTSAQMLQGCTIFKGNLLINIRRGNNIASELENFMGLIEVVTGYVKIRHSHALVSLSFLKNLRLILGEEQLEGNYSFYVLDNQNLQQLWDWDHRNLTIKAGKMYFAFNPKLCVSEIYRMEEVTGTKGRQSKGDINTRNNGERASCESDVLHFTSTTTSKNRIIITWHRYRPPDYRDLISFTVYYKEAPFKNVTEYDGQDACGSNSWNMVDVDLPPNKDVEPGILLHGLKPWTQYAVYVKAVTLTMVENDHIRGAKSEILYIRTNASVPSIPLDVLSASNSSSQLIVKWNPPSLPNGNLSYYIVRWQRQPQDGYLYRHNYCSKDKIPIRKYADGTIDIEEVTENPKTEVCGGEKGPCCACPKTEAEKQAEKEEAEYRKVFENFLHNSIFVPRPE
Chain of Insulin-like growth factor 1 receptor (Homo sapiens) (P08069 741-1367 limits assumed): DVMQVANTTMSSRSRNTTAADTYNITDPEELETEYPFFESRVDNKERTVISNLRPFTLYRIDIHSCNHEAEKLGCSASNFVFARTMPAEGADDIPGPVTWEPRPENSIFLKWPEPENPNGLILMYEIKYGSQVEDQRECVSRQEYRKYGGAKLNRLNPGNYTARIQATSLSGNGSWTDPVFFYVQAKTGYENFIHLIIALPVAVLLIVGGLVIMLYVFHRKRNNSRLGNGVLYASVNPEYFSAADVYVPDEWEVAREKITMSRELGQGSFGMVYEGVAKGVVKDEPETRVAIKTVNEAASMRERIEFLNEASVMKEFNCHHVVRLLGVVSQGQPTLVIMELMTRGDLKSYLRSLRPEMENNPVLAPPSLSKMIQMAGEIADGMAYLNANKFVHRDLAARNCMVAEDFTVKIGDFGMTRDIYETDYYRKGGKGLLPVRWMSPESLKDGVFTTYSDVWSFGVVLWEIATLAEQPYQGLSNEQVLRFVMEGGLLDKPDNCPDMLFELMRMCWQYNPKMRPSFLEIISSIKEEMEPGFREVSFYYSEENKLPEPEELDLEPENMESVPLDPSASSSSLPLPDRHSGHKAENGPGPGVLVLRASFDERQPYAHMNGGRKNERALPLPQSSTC
Chain of Insulin receptor (Homo sapiens) (P06213 28-758 limits assumed): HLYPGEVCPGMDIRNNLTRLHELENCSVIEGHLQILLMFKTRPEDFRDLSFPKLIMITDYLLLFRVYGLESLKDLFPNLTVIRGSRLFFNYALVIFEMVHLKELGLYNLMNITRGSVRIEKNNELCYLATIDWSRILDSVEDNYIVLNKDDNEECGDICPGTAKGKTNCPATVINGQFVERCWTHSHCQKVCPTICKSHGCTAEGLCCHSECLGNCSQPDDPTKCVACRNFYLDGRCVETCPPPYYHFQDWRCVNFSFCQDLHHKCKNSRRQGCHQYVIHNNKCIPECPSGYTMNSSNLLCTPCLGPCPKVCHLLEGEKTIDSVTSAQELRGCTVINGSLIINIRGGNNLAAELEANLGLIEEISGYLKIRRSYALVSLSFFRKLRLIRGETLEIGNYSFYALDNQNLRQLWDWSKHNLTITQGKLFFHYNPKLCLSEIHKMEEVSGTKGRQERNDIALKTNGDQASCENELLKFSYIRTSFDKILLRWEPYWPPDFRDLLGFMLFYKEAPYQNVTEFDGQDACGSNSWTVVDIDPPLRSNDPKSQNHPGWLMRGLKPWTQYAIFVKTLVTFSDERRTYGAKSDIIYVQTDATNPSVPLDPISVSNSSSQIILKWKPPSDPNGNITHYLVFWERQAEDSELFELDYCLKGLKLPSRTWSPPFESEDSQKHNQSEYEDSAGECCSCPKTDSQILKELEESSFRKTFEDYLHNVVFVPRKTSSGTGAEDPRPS
Chain of Insulin receptor (Homo sapiens) (P06213 763-1382 limits assumed): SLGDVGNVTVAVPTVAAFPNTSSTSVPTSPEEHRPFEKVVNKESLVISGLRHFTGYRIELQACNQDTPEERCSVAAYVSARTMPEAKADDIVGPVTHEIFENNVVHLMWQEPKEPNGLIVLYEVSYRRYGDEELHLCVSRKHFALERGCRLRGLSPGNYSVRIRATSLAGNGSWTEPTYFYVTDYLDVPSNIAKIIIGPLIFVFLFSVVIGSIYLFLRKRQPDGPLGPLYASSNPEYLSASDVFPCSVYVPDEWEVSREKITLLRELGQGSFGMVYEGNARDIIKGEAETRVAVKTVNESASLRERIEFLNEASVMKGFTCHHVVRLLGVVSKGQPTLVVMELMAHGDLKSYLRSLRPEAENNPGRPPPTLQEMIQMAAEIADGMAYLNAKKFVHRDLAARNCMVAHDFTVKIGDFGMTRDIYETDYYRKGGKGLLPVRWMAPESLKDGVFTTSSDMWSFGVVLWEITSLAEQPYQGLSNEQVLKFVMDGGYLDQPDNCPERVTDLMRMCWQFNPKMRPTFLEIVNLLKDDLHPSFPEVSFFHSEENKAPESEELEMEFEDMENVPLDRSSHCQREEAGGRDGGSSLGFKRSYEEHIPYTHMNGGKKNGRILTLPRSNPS

On to `CCN(CC)CCCCN1c2ccccc2Oc2ccc(Cl)cc21`, for which the residual activity in assay [1] was 82%; in [2], 84%; in assay [3], 105%; in [4], 107%; in assay [5] it was 104%; in assay [6], 97%. For the same compound, the residual activity worked out at 102% in [7], 112% in [8], 105% in assay [9] and 114% in assay [10].

As a reminder, the residual activity is the signal under treatment as a percentage of the control signal.
